Data on 11 molecules can be found in article PMC12529666, “Dysregulation of AGO2-miRNA dynamics underlies the AGO2-associated Lessel–Kreienkamp syndrome”.

The labels stand for the following.
B1: ACATTCTG (ssRNA)
RNA 1: GAGUUCUACAGUCCGACGAUCCCAACACAUUCUGCACCUGGAAUUCUCGGGUGCCAA
RNA 2: UGGAGUGUGACAAUGGUGUUUG
DNA 1: GATCGTCGGACTGTAGAACTC
DNA 2: TTGGCACCCGAGAATTCCA
modifications: constant regions annealed to DNA blockers; guide miR-122 5' phosphate
B2: GCACTTTA (ssRNA)
RNA 1: GAGUUCUACAGUCCGACGAUCCCAACGCACUUUACACCUGGAAUUCUCGGGUGCCAA
RNA 2: UGGAGUGUGACAAUGGUGUUUG
DNA 1: GATCGTCGGACTGTAGAACTC
DNA 2: TTGGCACCCGAGAATTCCA
modifications: constant regions annealed to DNA blockers; guide miR-122 5' phosphate
B3: GTGCTCTA (ssRNA)
RNA 1: GAGUUCUACAGUCCGACGAUCCCAACGUGCUCUACACCUGGAAUUCUCGGGUGCCAA
RNA 2: UGGAGUGUGACAAUGGUGUUUG
DNA 1: GATCGTCGGACTGTAGAACTC
DNA 2: TTGGCACCCGAGAATTCCA
modifications: constant regions annealed to DNA blockers; guide miR-122 5' phosphate
B4: GCGTCTTA (ssRNA)
RNA 1: GAGUUCUACAGUCCGACGAUCCCAACGCGUCUUACACCUGGAAUUCUCGGGUGCCAA
RNA 2: UGGAGUGUGACAAUGGUGUUUG
DNA 1: GATCGTCGGACTGTAGAACTC
DNA 2: TTGGCACCCGAGAATTCCA
modifications: constant regions annealed to DNA blockers; guide miR-122 5' phosphate
B5: ATACCCTA (ssRNA)
RNA 1: GAGUUCUACAGUCCGACGAUCCCAACAUACCCUACACCUGGAAUUCUCGGGUGCCAA
RNA 2: UGGAGUGUGACAAUGGUGUUUG
DNA 1: GATCGTCGGACTGTAGAACTC
DNA 2: TTGGCACCCGAGAATTCCA
modifications: constant regions annealed to DNA blockers; guide miR-122 5' phosphate
B6: GTACCCTA (ssRNA)
RNA 1: GAGUUCUACAGUCCGACGAUCCCAACGUACCCUACACCUGGAAUUCUCGGGUGCCAA
RNA 2: UGGAGUGUGACAAUGGUGUUUG
DNA 1: GATCGTCGGACTGTAGAACTC
DNA 2: TTGGCACCCGAGAATTCCA
modifications: constant regions annealed to DNA blockers; guide miR-122 5' phosphate
B7: GCACCCTG (ssRNA)
RNA 1: GAGUUCUACAGUCCGACGAUCCCAACGCACCCUGCACCUGGAAUUCUCGGGUGCCAA
RNA 2: UGGAGUGUGACAAUGGUGUUUG
DNA 1: GATCGTCGGACTGTAGAACTC
DNA 2: TTGGCACCCGAGAATTCCA
modifications: constant regions annealed to DNA blockers; guide miR-122 5' phosphate
B8: GTACCCCA (ssRNA)
RNA 1: GAGUUCUACAGUCCGACGAUCCCAACGUACCCCACACCUGGAAUUCUCGGGUGCCAA
RNA 2: UGGAGUGUGACAAUGGUGUUUG
DNA 1: GATCGTCGGACTGTAGAACTC
DNA 2: TTGGCACCCGAGAATTCCA
modifications: constant regions annealed to DNA blockers; guide miR-122 5' phosphate
B9: ATACCCCA (ssRNA)
RNA 1: GAGUUCUACAGUCCGACGAUCCCAACAUACCCCACACCUGGAAUUCUCGGGUGCCAA
RNA 2: UGGAGUGUGACAAUGGUGUUUG
DNA 1: GATCGTCGGACTGTAGAACTC
DNA 2: TTGGCACCCGAGAATTCCA
modifications: constant regions annealed to DNA blockers; guide miR-122 5' phosphate
B10: GCGTTCCG (ssRNA)
RNA 1: GAGUUCUACAGUCCGACGAUCCCAACGCGUUCCGCACCUGGAAUUCUCGGGUGCCAA
RNA 2: UGGAGUGUGACAAUGGUGUUUG
DNA 1: GATCGTCGGACTGTAGAACTC
DNA 2: TTGGCACCCGAGAATTCCA
modifications: constant regions annealed to DNA blockers; guide miR-122 5' phosphate
B11: GCATCTTA (ssRNA)
RNA 1: GAGUUCUACAGUCCGACGAUCCCAACGCAUCUUACACCUGGAAUUCUCGGGUGCCAA
RNA 2: UGGAGUGUGACAAUGGUGUUUG
DNA 1: GATCGTCGGACTGTAGAACTC
DNA 2: TTGGCACCCGAGAATTCCA
modifications: constant regions annealed to DNA blockers; guide miR-122 5' phosphate

Sequence of AGO2 A367P (Q9UKV8 whole entry A367P/S387D/S824A/S828D/S831D/S834A): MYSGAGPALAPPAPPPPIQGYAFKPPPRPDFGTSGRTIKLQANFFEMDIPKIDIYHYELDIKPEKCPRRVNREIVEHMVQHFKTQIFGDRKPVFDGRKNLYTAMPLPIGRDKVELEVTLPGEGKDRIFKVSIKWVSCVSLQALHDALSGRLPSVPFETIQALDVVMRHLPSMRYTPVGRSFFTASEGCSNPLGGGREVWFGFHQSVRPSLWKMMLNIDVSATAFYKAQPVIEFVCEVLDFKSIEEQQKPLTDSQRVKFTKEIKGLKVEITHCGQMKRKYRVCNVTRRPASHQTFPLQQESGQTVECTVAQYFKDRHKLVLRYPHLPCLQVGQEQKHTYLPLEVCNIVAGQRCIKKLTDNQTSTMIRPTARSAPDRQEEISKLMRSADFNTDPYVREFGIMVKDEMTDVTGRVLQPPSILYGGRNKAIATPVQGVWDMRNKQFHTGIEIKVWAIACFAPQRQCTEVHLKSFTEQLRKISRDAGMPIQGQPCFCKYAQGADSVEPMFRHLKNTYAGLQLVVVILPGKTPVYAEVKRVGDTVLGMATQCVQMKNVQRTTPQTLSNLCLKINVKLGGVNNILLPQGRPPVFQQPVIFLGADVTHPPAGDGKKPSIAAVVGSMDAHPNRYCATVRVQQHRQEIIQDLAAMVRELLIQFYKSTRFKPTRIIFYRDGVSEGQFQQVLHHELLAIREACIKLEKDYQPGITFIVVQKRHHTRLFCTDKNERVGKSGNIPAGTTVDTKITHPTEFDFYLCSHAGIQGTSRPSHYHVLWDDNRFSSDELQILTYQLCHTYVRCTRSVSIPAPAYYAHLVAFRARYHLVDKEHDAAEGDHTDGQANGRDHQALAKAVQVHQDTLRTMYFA
Sequence of AGO2 F182del (Q9UKV8 other isoform, or with tags, fused parts or gaps S387D;S824A;S828D;S831D;S834A;del182-182): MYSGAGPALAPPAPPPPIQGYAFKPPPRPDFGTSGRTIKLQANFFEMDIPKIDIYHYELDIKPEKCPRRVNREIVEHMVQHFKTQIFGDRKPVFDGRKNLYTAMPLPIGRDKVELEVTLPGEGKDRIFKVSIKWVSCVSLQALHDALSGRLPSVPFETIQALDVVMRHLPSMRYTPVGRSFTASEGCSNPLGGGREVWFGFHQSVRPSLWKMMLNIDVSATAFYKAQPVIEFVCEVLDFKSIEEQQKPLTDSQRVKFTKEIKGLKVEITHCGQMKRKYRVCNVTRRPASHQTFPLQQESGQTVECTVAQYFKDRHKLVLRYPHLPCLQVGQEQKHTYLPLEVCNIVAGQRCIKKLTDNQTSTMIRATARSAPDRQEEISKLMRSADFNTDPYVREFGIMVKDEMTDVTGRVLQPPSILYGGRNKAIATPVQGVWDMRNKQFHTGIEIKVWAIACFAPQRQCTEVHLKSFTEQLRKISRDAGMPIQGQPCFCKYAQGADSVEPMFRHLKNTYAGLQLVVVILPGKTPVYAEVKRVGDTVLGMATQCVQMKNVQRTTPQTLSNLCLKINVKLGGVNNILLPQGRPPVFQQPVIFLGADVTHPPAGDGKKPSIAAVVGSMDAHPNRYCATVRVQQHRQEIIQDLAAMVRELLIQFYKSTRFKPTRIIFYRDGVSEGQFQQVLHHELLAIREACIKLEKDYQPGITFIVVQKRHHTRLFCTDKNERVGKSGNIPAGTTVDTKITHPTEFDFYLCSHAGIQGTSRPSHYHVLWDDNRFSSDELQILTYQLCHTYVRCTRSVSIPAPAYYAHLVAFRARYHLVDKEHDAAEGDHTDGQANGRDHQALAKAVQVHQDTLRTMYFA

The target in the first assay is AGO2 L192P (Homo sapiens, UniProt Q9UKV8 1-859, L192P;S387D;S824A;S828D;S831D;S834A). The assay is described as follows: RNA Bind-n-Seq (nitrocellulose filter binding and sequencing); miR-122 guide loaded in AGO2; 60 min incubation; 30 mM Tris pH 8.0, 100 mM potassium acetate, 2 mM magnesium acetate, 0.5 mM TCEP, 0.005% NP-40, 0.01 mg/ml yeast tRNA; 3 nM AGO2-miR-122, 100 nM RNA library; 60; high values mean tight binding. To be noted: protein: recombinant; tags: His6 (N-terminal, pFastBac HTA). The essentials: (§1)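 Fold enrichment is each target's read fraction divided by its read fraction in the input library. Sf9 insect cells expressed His-tagged AGO2 from baculovirus; the protein was loaded with a synthetic guide RNA and purified by Ni-NTA and a biotinylated capture oligo. The bound RNA was extracted, reverse-transcribed, barcode-amplified and sequenced on Illumina.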
Sequence of AGO2 L192P (Q9UKV8 whole entry L192P/S387D/S824A/S828D/S831D/S834A): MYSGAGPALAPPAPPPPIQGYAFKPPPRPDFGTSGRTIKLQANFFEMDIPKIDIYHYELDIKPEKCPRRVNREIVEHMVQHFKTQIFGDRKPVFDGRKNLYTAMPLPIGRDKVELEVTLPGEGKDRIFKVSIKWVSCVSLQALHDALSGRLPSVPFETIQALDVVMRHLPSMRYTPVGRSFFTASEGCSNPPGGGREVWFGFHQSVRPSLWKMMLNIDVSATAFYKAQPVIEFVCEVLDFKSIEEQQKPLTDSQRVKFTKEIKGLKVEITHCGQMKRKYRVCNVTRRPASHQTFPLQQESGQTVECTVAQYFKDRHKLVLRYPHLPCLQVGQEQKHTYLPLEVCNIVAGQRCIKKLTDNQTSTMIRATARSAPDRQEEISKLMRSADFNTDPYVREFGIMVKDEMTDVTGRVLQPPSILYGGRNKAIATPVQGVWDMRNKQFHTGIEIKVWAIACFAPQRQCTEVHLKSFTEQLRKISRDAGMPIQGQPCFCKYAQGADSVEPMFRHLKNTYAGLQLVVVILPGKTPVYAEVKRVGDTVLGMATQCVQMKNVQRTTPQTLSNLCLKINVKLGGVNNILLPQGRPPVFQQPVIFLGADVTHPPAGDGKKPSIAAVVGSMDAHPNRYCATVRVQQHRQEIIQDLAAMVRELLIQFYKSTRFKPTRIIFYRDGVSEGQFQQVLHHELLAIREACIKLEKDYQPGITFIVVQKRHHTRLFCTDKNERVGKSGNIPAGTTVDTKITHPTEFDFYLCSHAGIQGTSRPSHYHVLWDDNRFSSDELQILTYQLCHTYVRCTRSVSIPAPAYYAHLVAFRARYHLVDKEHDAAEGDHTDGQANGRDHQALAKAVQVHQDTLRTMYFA
Turning to B1, the binding signal is 0.392 fold enrichment over input.

As for B2, the binding signal is 0.493 fold enrichment over input.

For the molecule B3, the binding signal is 0.463 fold enrichment over input.

Turning to B4, the binding signal was 0.473 fold enrichment over input.

Take B5: the binding signal was 0.447 fold enrichment over input.

B6: the binding signal was 0.468 fold enrichment over input.

Consider B7, for which the binding signal is 0.416 fold enrichment over input.

Regarding B8, the binding signal is 0.497 fold enrichment over input.

Consider B9, for which the binding signal is 0.5 fold enrichment over input.

As for B10, the binding signal was 0.404 fold enrichment over input.

Regarding B11, the binding signal is 0.487 fold enrichment over input.

Another assay deals with AGO2 A367P (Homo sapiens, UniProt Q9UKV8 1-859, A367P;S387D;S824A;S828D;S831D;S834A). The description is as above. As to conditions: protein: recombinant; tags: His6 (N-terminal, pFastBac HTA). In short, it runs like this:
as §1
As to B1, the binding signal is 0.13 fold enrichment over input.

On to B2, for which the binding signal was 0.209 fold enrichment over input.

As to B3, the binding signal was 0.178 fold enrichment over input.

With B4, the binding signal is 0.2 fold enrichment over input.

Regarding B5, the binding signal is 0.148 fold enrichment over input.

Regarding B6, the binding signal is 0.168 fold enrichment over input.

On to B7, for which the binding signal is 0.171 fold enrichment over input.

For the molecule B8, the binding signal is 0.247 fold enrichment over input.

For the molecule B9, the binding signal is 0.177 fold enrichment over input.

Regarding B10, the binding signal is 0.149 fold enrichment over input.

As for B11, the binding signal was 0.189 fold enrichment over input.

For the next assay, the target named is AGO2 T357M (Homo sapiens, UniProt Q9UKV8 1-859, T357M;S387D;S824A;S828D;S831D;S834A). The assay is described as above. To be noted: protein: recombinant; tags: His6 (N-terminal, pFastBac HTA). The essentials: as §1
Sequence of AGO2 T357M (Q9UKV8 whole entry T357M/S387D/S824A/S828D/S831D/S834A): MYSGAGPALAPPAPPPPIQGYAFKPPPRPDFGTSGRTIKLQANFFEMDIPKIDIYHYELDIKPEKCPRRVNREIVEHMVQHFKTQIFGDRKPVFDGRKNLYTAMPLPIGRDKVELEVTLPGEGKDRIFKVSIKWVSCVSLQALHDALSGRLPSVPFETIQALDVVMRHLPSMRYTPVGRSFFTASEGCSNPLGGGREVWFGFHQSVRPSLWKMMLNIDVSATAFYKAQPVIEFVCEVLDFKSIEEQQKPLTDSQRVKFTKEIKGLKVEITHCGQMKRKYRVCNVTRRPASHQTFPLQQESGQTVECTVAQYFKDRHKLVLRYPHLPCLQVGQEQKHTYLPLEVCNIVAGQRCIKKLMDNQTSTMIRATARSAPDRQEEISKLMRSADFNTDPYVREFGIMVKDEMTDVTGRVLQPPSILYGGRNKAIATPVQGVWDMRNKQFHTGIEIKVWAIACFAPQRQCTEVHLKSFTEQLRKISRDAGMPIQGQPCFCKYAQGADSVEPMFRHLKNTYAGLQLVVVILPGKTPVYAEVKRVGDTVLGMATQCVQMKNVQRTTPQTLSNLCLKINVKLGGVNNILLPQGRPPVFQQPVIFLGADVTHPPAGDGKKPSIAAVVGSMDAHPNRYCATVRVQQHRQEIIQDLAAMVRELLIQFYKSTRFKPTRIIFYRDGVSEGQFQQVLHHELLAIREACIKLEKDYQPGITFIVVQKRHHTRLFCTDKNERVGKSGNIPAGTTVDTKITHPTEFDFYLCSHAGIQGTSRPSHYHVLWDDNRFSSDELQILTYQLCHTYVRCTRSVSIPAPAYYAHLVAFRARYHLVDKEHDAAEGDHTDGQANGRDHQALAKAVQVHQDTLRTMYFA
Take B1: the binding signal was 0.531 fold enrichment over input.

Turning to B2, the binding signal is 0.763 fold enrichment over input.

As for B3, the binding signal was 0.601 fold enrichment over input.

For B4, the binding signal was 0.656 fold enrichment over input.

As for B5, the binding signal is 0.496 fold enrichment over input.

With B6, the binding signal is 0.602 fold enrichment over input.

B7: the binding signal was 0.566 fold enrichment over input.

As for B8, the binding signal was 0.616 fold enrichment over input.

As to B9, the binding signal is 0.552 fold enrichment over input.

As for B10, the binding signal was 0.583 fold enrichment over input.

For B11, the binding signal was 0.676 fold enrichment over input.

The target of the next assay is AGO2 F182del (Homo sapiens, UniProt Q9UKV8 1-859, S387D;S824A;S828D;S831D;S834A;del182-182). The description is as above. As to conditions: protein: recombinant; tags: His6 (N-terminal, pFastBac HTA). The essentials:
as §1
As to B2, the binding signal is 0.122 fold enrichment over input.

Turning to B7, the binding signal is 0.176 fold enrichment over input.

Turning to B8, the binding signal is 0.455 fold enrichment over input.

As for B9, the binding signal is 0.199 fold enrichment over input.
